This note sets out measurements from the supplement of paper PMC6555819.

The test deals with VDR:RXRa (NR concentration 270 nM, RXRa partner concentration 90 nM). Description: PBM binding z-score (relative to random genomic background probes); higher = stronger binding; sequences stand for … in GC…GCGATTGACAGCGTAGAATGAAGG
The procedure:
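Protein-binding microarray (Agilent 4x180K custom design, double-stranded 60-nt probes: 5' GC cap, 34-nt variable region, 24-nt constant primer region; full probe sequence given). Purified or IVT nuclear receptor:RXRα heterodimers (3:1 NR:RXRα, mostly 270:90 nM) or homodimers were incubated for 1 h in PBS with 2% milk and no ligand, then detected with Alexa488 antibodies. Fluorescence from o1-orientation probes (~5 replicates averaged) was converted to z-scores against 500 random hg19 background probes. Variable regions are seed direct-repeat (DR0–DR5) sites, all their single-nucleotide variants and half-site ablations.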
Sequence CAAGACAGGTGAGAAGGTAACTCAGCCTCGATTA showed a PBM binding z-score of -0.155.
For CGTCAAAGTTCGACTAAGGTAACGTAAAGCACGC, the PBM binding z-score is 1.83.
CGAACTGGGTCATCCAGGACAGTGAATACATTGA registered a PBM binding z-score of 4.54.
Take ACACACAGGTGATGAAGGTAACTCAGGCTATCAT: the PBM binding z-score stood at 0.511.
As for ATCTCTAGGTAAGACTCACTTCAGTGAAGAACGC, the figure is 0.175; as for CCTGTTAGTTGACCATAAGGGCAACCGAAGCTCG, 0.474; as for GCTGCTAGGTCAGGTTGGTCCGCTAACGGGTACG, 0.681.
As for CCTTACGGGTCAATCCAGGTTATAGCATCGGAGT, the figure is 4.64; as for TCTCGGAGGACACGAAAGGTCATAGCTCGACATC, 4.71; as for CCTATTAGTGGACCATAAGGGCAACCGAAGCTCG, 0.134.
For TCTCGGAGGACACGAAGGGTCAGAGCTCGACATC the value was 1.91.
With CCTAGCAGGCCAATCTGGGGCACTCAAGGCTTGA, the PBM binding z-score was -0.786.
TCTCGGAGGACACGAAAGGTCAGAGCACGACATC: the PBM binding z-score came to 3.41.
As to ACTATTAGTTGAGACGAGGGTAACCGATAGGTTG, the PBM binding z-score came to 0.26.
As for CCTCGGAGGACAGAAGGTCAGACCTGTCCGCTTT, the figure is 1.05; as for ATCTTTAGGTAAAAGTTCAGTGAATCCCGAGGAT, 1.43.
On to CGTCCAAGGTCAGCAGGTCAGTGACAGCGACGTG, for which the PBM binding z-score was found to be 4.1.
AGTCAAAGATCATCTAGGTAACGTAAGATATGCT displayed a PBM binding z-score of 0.0146.
As for TCTTGTAGATCAGCAGGTTATGAAAGCTGGCCAA, the figure is 0.359; as for CCTAGCAAGCCAGGGTCACTCAAGCATTTCGCTT, 2.8.
In turn, TCGTGTAGGTTACCAATGGGGCATTCAGCTTTCT returned a PBM binding z-score of 0.608.
As for ATCTCTAGGTAACAAATTCAGTGAAAGAGAGGAC, the figure is 0.375; as for CTACCAAGGTGAACAAGGTCGTTGAATACTATTC, 5.99; as for CTCGAAAGGACGTGCTCAGGTGAGTATACCAAAC, -0.251.
As for GGAAGGAGGGCATTCGAGTTGATAGCATGGCGAT, the figure is 2.46.
On to CCGACTTGGGCATAAGGTTACCATAAGCCAGCCC, for which the PBM binding z-score was -0.311.
As for CTACCAAGGTGAACAAAGTCGTTGATTACTATTC, the figure is 0.601.
Consider GCTCACGGGTCAAAGGTTATAGCATGAATAGAAT, for which the PBM binding z-score worked out at 5.38.
In turn, GCTAGCAGGCCGTTTGGGTCACTCAATGACGGGC returned a PBM binding z-score of 0.00602.
For ATCGAAAGGTAGACGAGGTGAGTATACACCGTTT the value was 0.452; for GCAGACAGGTGAAACCCAGGTAACTCAGGGTGGC, -0.302.
For TCTTATAGGTAAAGGTGAAAGTCGAACGATATGA the value was 1.25; for ACTAGCAGGCTAAGTTTGGGTCACTCAAACAAAG, 0.216; for TTACCAAGGTGAGCTGAGGTCGCTGATCCAACTC, 2.9.
Sequence TTACCAAGGTGAGGTGAGGTCGTTGATCCAACTC registered a PBM binding z-score of 4.3.
For the sequence TTACCAAGTTGAAAGGTCGTTGATGCACGCCTTG, the PBM binding z-score amounted to 2.65.
For AGATCGAGGGCAATGAGTTGATAGCACGGGTGGC the value was 5.15.
As for TAACCTAGGTCATTCAGGGGCCAGTATAGAAAGC, the figure is 4.03; as for TCTGCTCGGTCAACGATGGTCAGCTAATCTGCTA, -0.245.
GCTAGCAGTCCATTTGGGTCACTCAATGACGGGC showed a PBM binding z-score of 0.562.
